Assay [1] in a line: Her2 expression decrease, cell viability multiplex – SKBR3 breast tumor cells, AlphaScreen, ATP viability, primary screen (AID 461;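 active means Her2 level under about 52% in both replicate screens, with viability over 70% of control, limit read from the data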;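 on Her2 level: lower value means less Her2 protein in the cells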;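 on viability: percent of carrier control wells set as 100% viability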). Conditions: SKBR3 Her2 protein level, 18-24 h, measured here: SKBR3 viability, ATP luminescence, at 10 µM. In general terms: Alpha assays give light when donor and acceptor beads are brought close together.
The target of assay [2] is Receptor tyrosine-protein kinase erbB-2 (Homo sapiens) (UniProt P04626). Described as above. The settings on record: 18-24 h, at 10 µM, stronger effect = lower value.
The nature of assay [3]: reduced viability of SK-BR-3 breast cancer cells – cell-based, 24 h, human, pilot screen (AID 572;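 active means viability at or below 10% of carrier control in both of two separate runs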;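 further: compound exposure lasted between 18 and 24 h rather than exactly 24 h; 100% = carrier-treated control wells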). The settings on record: SK-BR-3 viability, CellTiter-Glo luminescence, at 10 µM, stronger effect = lower value.
Assay [4] is described as follows: HUVEC growth inhibition – cell-based, human, primary screen (AID 575;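 active means viability at or below 30% in both replicate assays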;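 further: 100% = median of untreated cell wells with 0.1% DMSO on each plate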). Conditions: HUVEC proliferation, CellTiter-Glo luminescence, 72 h; at 10 µM; stronger effect = lower value. A general note: ATP-based viability assays read luminescence as a measure of living cells.
A short description of assay [5]: H69AR cell proliferation blockers – human, duplicate replicates, primary screen (AID 580;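 active means viability at or under a set limit in both replicates, limit being median viability minus 3 SD, cut at about 48% in these data, passing the limit was not always enough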;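 further: 100% = mean luminescence of untreated wells and 0% = no signal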). Conditions: H69AR lung tumor cells viability, ATP luminescence, 72 h; at 10 µM; stronger effect = lower value.
The nature of assay [6]: MRP1 drug-resistance reversers in H69AR cells – cell-based, doxorubicin co-treatment, pilot screen (AID 601;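 active means viability loss from added drug above about 55%, and viability with drug at most 40%, in both replicates, limit read from the data, passing the limit was not always enough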). The settings on record: CellTiter-Glo, 72 h, at 10 µM; for differential viability (reversal): stronger effect = higher value.
Assay [7] can be described thus: yeast transport mutant growth inhibition pilot in 384-well plates, post-Golgi transport modulator project (AID 636; in the data active means inhibition above about 31%). The settings on record: absorbance 615 nm, about 18 h, stronger effect = higher value.
A short description of assay [8]: growth suppression of yeast trafficking mutant, preliminary HTS, modulators of trafficking downstream of Golgi apparatus project, 1536-format plate, OD 615 nm (AID 637; in the data active means inhibition above about 30%). Conditions: yeast transport mutant growth, absorbance 615 nm, 18 h; stronger effect = higher value.
The nature of assay [9]: S. cerevisiae growth inhibition in permissive medium (OD615), pilot counter-assay for S. cerevisiae lifespan shortening project, permissive growth control (AID 705;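 active means growth inhibition above 25% in both replicates, a cutoff set 3 SD above the mean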). Conditions: OD615, 24 h, at 10 µM, stronger effect = higher value.
Assay [10] is described as follows: S. cerevisiae growth inhibition in restrictive medium, OD615, pilot screen, restrictive growth control, yeast lifespan reduction project (AID 706;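 active means growth inhibition above a set limit, 3 SD over mean compound inhibition, in both replicates, cut at about 43% in these data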;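 further: modified DeaD lifespan yeast strain shifted to restrictive glucose medium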). The settings on record: OD615, 48 h, at 10 µM, stronger effect = higher value.
Assay [11] is described as follows: doxorubicin toxicity protection in MRP-1 cells – H69AR cells, CellTiter-Glo, duplicate, MRP-1 activator project, pilot screen (AID 807;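 active means viability increase at or above a cutoff of the median across tested compounds plus 3 SD, cut at about 8.5% in these data, passing the limit was not always enough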;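 further: compound pretreatment 18-22 h then 72 h combined with doxorubicin; 0% = doxorubicin alone and 100% = vehicle without doxorubicin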). Conditions: H69AR viability with doxorubicin, CellTiter-Glo luminescence; at 10 µM; stronger effect = higher value.
The nature of assay [12]: viability of HCT116 without oncogenic beta-catenin – human colon tumor cells, pilot screen (AID 823;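 active means cell viability at or below a set limit in both duplicate runs, the limit being the all-compound median minus 4 SD, cut at about 23% in these data, passing the limit was not always enough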;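 further: 0% = wells killed by 20 µM Hyamine and 100% = untreated DMSO cell wells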). The settings on record: HCT116 beta-catenin knockout viability, CellTiter-Glo, 60 h; at 10 µM; stronger effect = lower value.
The nature of assay [13]: viability of PTEN-null HCT116 cells – cell-based, HCT116 clonal line, CellTiter-Glo, pilot screen (AID 824;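 active means viability at or below 27.92% in each of two runs, the all-compound median minus 4 SD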;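 further: 0% = 20 µM Hyamine control and 100% = vehicle cell control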). The settings on record: HCT116 PTEN-deleted viability, 60 h, at 10 µM, stronger effect = lower value.
Assay [14] can be described thus: RAM pathway blockade in budding yeast – dse1pr::URA3 reporter, 5-FOA selection, pilot screen (AID 869;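 active means inhibition over a set limit, the all-compound mean plus 3 SD, in both replicate runs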;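 further: 0% = DMSO wells with no growth and 100% = 10 µM 1-NA-PP1 with full growth; RAM network block rescues cells from 5-FOA so hits raise OD615 growth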). Conditions: S. cerevisiae dse1pr::URA3 5-FOA growth, OD615, 2 d; at 10 µM; stronger effect = higher value; strain carries analog-sensitive mutant Cbk1 kinase.
The nature of assay [15]: RAM signaling pathway blockade in yeast – S. cerevisiae, Pdr1DBD-CYC8 efflux-inhibited sensitized strain, primary screen (AID 1298).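 Further: 0% = DMSO untreated cells without growth and 100% = 10 µM 1-NA-PP1 full growth; higher means more yeast growth rescued from 5-FOA killing.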 The settings on record: S. cerevisiae cbk1-as DSE1-URA3 strain, 5-FOA growth OD615, 2 d; at 50 µM; stronger effect = higher value.
Setting [16] is: H69AR cells + 2 uM doxorubicin, measured here: viability with 2 uM doxorubicin, stronger effect = lower value.
The mark [17] stands for this setting: H69AR cells, compound alone cytotoxicity.

Results filed as inconclusive are left out. The source made the active and inactive calls.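 How the source made its calls, unless noted: active means RAM network inhibition above 8.4% in each of two replicates, 3 SD over the compound average; inconclusive means above 8.4% inhibition in only one replicate; inactive means 8.4% inhibition or less in each replicate.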

Sequence of Receptor tyrosine-protein kinase erbB-2 (Homo sapiens) (P04626 whole entry, looked up): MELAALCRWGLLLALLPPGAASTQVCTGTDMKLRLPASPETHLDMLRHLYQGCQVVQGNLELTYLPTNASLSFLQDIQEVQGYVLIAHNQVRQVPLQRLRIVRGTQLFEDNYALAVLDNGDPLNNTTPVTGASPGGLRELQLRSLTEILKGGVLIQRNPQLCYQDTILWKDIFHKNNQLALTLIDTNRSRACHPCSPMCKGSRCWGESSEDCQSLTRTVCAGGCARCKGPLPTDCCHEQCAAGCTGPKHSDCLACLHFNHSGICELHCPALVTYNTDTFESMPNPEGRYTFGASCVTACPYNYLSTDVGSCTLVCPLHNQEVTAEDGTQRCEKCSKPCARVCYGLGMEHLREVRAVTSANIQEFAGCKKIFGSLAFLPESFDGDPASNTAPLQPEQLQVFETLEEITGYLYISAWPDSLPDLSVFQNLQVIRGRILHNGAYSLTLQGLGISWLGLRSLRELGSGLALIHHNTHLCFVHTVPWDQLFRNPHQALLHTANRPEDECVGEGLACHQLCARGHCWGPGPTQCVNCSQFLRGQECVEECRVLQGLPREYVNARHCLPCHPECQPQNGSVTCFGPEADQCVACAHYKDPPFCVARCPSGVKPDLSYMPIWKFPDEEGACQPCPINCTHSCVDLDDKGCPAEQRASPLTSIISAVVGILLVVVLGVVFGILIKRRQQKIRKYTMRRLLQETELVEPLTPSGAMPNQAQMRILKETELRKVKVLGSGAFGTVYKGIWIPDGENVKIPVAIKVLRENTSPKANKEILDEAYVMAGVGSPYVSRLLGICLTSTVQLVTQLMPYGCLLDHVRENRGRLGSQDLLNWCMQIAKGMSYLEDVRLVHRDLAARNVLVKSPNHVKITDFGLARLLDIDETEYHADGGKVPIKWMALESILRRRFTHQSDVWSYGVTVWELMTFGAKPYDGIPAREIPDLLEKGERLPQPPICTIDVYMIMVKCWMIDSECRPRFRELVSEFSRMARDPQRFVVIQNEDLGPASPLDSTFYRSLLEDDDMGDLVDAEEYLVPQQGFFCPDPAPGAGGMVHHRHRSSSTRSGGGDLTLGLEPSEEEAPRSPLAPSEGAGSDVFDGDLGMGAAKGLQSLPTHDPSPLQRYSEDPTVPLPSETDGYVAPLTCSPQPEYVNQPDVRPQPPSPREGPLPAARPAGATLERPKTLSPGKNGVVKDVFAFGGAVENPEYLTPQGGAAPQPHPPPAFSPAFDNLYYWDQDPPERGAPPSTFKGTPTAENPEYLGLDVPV

As to `CC(C)CNc1oc(-c2ccc(F)cc2)nc1C#N`, the viability is 108% in [1]; 108% (inactive) in assay [3]; 103% (inactive) in assay [4]; 94.2% (inactive) in assay [5]; 92.5% in assay [6] (setting [16]); 94.2% in assay [6] (setting [17]). Also, the viability in [12] was 101% (inactive); in [13] it was 84.7% (inactive). For the same compound, in [2], the Her2 level was 110% (inactive). In addition, the differential viability (reversal) in assay [6] (H69AR cells + 2 uM doxorubicin) was 1.69% (inactive). The inhibition in assay [7] is -7.47% (inactive); in assay [8] it was -4.1% (inactive); in assay [14], 0.19% (inactive). Moreover, the growth inhibition in assay [9] is -15.3% (inactive); in assay [10] it was -11.5% (inactive). Further, the viability increase in assay [11] was 1.69% (inactive). Moreover, the RAM network inhibition in assay [15] was 5.05% (inactive).
For the compound `Cc1nc2sc(C(c3cccs3)N3CCC(C(N)=O)CC3)c(O)n2n1` (stereo not given), the viability in assay [1] was 92.5%; in [3] it was 92.5% (inactive); in [4] it was 100% (inactive); in [5], 91.8% (inactive); in assay [6] (setting [16]), 96.2%; in assay [6] (setting [17]) it was 91.8%. The viability in assay [12] is 101% (inactive); in assay [13], 94.2% (inactive). In addition, the Her2 level in [2] is 128% (inactive). Moreover, the differential viability (reversal) in [6] (H69AR cells + 2 uM doxorubicin) was -4.42% (inactive). For the same compound, the inhibition in [7] was -3.73% (inactive); in [8], -1% (inactive); in assay [14] it was 0.69% (inactive). For the same compound, the growth inhibition was -0.435% (inactive) in assay [9] and 3.77% (inactive) in [10]. Moreover, in assay [11], the viability increase was -0.3% (inactive). The RAM network inhibition in assay [15] was 4.12% (inactive).
As to `CN(C(=O)c1ccco1)c1nnc(C23CC4CC(CC(C4)C2)C3)s1`, the viability is 86% in assay [1]; 86% (inactive) in [3]; 60.3% (inactive) in assay [4]; 75.9% (inactive) in assay [5]; 76.5% in assay [6] (setting [16]); 75.9% in assay [6] (setting [17]). Also, the viability was 79.5% (inactive) in assay [12] and 66% (inactive) in assay [13]. Moreover, the Her2 level in assay [2] is 87% (inactive). Further, the differential viability (reversal) in assay [6] (H69AR cells + 2 uM doxorubicin) is -0.595% (inactive). Also, the inhibition in assay [7] was -3.73% (inactive); in [8], -0.83% (inactive); in assay [14], 0.17% (inactive). For the same compound, the results for the growth inhibition in assay [9] and in [10] were -8.84% (inactive) and -8.94% (inactive), respectively. Besides, the viability increase in assay [11] was -7.07% (inactive). In addition, the RAM network inhibition in assay [15] is 5.35% (inactive).
On to `CC(C)c1nnc(NC(=O)Cc2cccs2)s1`, for which the viability is 106% in assay [1]; 106% (inactive) in assay [3]; 106% (inactive) in [4]; 96.7% (inactive) in [5]; 90.6% in assay [6] (setting [16]); 96.7% in [6] (setting [17]). Moreover, the viability in assay [12] was 99.5% (inactive); in assay [13], 94.8% (inactive). Further, the Her2 level in assay [2] is 92% (inactive). For the same compound, the differential viability (reversal) in [6] (H69AR cells + 2 uM doxorubicin) is 6.08% (inactive). The values for the inhibition in [7], in assay [8] and in assay [14] were -2.53% (inactive), 1.48% (inactive) and 2.64% (inactive), respectively. Further, the growth inhibition in assay [9] is -2.5% (inactive); in [10], -0.8% (inactive). For the same compound, in [11], the viability increase is -0.07% (inactive). For the same compound, the RAM network inhibition in assay [15] was 0.83% (inactive).
With `O=C(Nc1ccc(CN2CCOCC2)cc1)c1cc2ccccn2n1`, the viability in assay [1] is 100%; in [3], 100% (inactive); in [4], 94.4% (inactive); in assay [5], 94.7% (inactive); in [6] (setting [16]), 95.2%; in [6] (setting [17]), 94.7%. Also, the viability is 100% (inactive) in [12] and 95% (inactive) in [13]. Besides, the Her2 level in assay [2] is 103% (inactive). Further, the differential viability (reversal) in assay [6] (H69AR cells + 2 uM doxorubicin) is -0.47% (inactive). In addition, the inhibition is 0.38% (inactive) in assay [7], 2.5% (inactive) in assay [8] and 0.65% (inactive) in assay [14]. In addition, the results for the growth inhibition in assay [9] and in assay [10] were -4.72% (inactive) and 7.87% (inactive), respectively. For the same compound, in [11], the viability increase is 2.39% (inactive). Further, the RAM network inhibition in [15] was 1.45% (inactive).

By viability is commonly meant a read-out of living cells in per cent, often relative to untreated cells. In general, inhibition refers to the relative decrease from the control value, in per cent.
